Most compounds without a hit are left out; they make up all but 18% or so of the library.
VDR inhibitor: Inhibitors of the vitamin D receptor (VDR): qHTS; VDR-SRC2-3 peptide fluorescence polarization, 2 h; Vitamin D3 receptor (Homo sapiens), P11473; hit rate 0.93% among 400,000; Potency, µM, most hits filed as inhibitors; AID 504847, 2011
Target sequence (P11473 whole entry, looked up): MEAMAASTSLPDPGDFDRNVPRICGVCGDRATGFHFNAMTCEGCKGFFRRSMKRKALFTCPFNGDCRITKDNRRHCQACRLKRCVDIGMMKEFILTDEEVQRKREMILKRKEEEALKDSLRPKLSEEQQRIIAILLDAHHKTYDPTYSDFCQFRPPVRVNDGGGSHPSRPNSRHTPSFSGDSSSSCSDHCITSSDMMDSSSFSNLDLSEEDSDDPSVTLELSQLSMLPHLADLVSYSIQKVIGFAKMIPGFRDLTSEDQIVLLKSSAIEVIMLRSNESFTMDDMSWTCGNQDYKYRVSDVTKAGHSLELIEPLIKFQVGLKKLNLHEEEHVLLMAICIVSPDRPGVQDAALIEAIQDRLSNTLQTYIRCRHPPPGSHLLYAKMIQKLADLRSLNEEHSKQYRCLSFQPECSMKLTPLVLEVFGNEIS
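Inhibition of the VDR/SRC2-3 peptide interaction is quantified by fluorescence polarization. Compounds (23 nl, pintool) incubate with the reagents for 2 hours at ambient room temperature.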
TDP1 cell noCPT: qHTS for Inhibitors of human tyrosyl-DNA phosphodiesterase 1 (TDP1): qHTS in cells in absence of CPT | DT40 Tdp1-/- hTDP1 cells, no CPT, ATP luminescence, 48 h | Potency, µM (doses to about 46.2 µM), hits mostly inhibitors | hit rate 15% among 420,000 | AID 686978, 2013; note: nearly all actives have a fitted effect of over 55% in size
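Growth of hTDP1-complemented DT40 Tdp1-knockout cells is measured by ATP luminescence after at least 48 hr compound exposure at 37 °C, with DMSO substituting for the 20 nM CPT used in the parallel screen.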
TDP1 cell CPT: qHTS for Inhibitors of human tyrosyl-DNA phosphodiesterase 1 (TDP1): qHTS in cells in presence of CPT; chicken DT40 Tdp1-/-;hTDP1 cells + 20 nM CPT, ATP luminescence, 48 h; Potency, µM (titrated, usually from 46.2 µM), most hits filed as inhibitors; hit rate 12% among 420,000; note: nearly all actives have a fitted effect of over 55% in size
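Cell growth measured by CellTiter-Glo luminescence after a minimum 48 h, 37 C compound exposure with 20 nM CPT in Tdp1-knockout DT40 cells stably expressing hTDP1, seeded 400/well; qHTS titration format.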
GCN5L2 inh: qHTS Assay for Inhibitors of GCN5L2. Histone acetyltransferase KAT2A (Homo sapiens), Q92830. GCN5L2 HAT assay, ThioGlo1 CoA-SH fluorescence. Potency, µM (doses to about 58.9 µM), hits mostly inhibitors. hit rate 0.21% among 390,000. AID 504327, 2011
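Enzyme at 20nM final was mixed with library compounds for 15 min at room temperature. Peptide H3(1-25) at 75uM, acetyl-CoA at 70uM and ThioGlo1 at 50uM were then added. Plates were read immediately and after 20 min (Ex340nm/Em540nm).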
TDP1 inh: qHTS Assay for Inhibitors of Tyrosyl-DNA Phosphodiesterase (TDP1) | recombinant TDP1, AlphaScreen DNA substrate cleavage | Potency, µM (series often up to 130 µM), usual class: inhibitors | AID 485290, 2010 | Tyrosyl-DNA phosphodiesterase 1 (Homo sapiens), Q9NUW8 | hit rate 0.28% among 350,000; note: nearly all actives have a fitted effect of over 40% in size
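AlphaScreen read-out: signal falls as enzyme removes the 3' tyrosine-FITC from a 5'-biotinylated DNA oligo (15 nM, 5 min, RT). Enzyme was E. coli-made recombinant Tdp1 at 1 nM, exposed to compound for 15 min beforehand; beads 10 ug/ml, 10 min.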
PLK1 PBD inh: qHTS for Inhibitors of PLK1-PDB (polo-like kinase 1 - polo-box domain): Primary Screen; Serine/threonine-protein kinase PLK1 (Homo sapiens), P53350; Plk1 PBD binding of FITC phosphopeptide, fluorescence polarization; Potency, µM, actives largely listed as inhibitors; hit rate 2.8% among 360,000; AID 720504, 2013; note: series mostly up to about 57 µM; nearly all actives have a fitted effect of over 65% in size
Hits are given with their value; [ ] = dose if it differs, or a comment. Calls come from the whole dose curve; as a rule, active = well fitted curve in the direction sought with a large enough effect; inconclusive = small, poorly fitted or top-dose-only effect, or another doubt; inactive = no such curve, though single readings can be large; an effect the other way counts as inactive or inconclusive.

`CC(C)(C)c1ccccc1Nc1nc(C#N)nc(NC2CCCC2)n1` gave TDP1 inh inactive.
Screening O=C(Nc1ccc(N2CCCC2)c(Cl)c1)c1ccc([N+](=O)[O-])o1 returned VDR inhibitor inactive, TDP1 cell noCPT 18µM, TDP1 cell CPT 8.2µM, GCN5L2 inh inactive, TDP1 inh inactive and PLK1 PBD inh inactive.
`O=C(c1cccs1)N1C[C@@H](O)[C@H](n2cc(-c3ccc(F)cc3)nn2)C[C@@H]1c1ccccc1` gave TDP1 cell noCPT 16.4µM, TDP1 cell CPT 18.4µM and PLK1 PBD inh inactive.
`CCNC(=O)[C@H](C)/C=C/C(NC(=O)OCc1ccccc1)c1ccc(C(=O)OC)cc1` (stereo not given in full) gave TDP1 inh inactive.
Screening C=CC1=C(C(=O)O)N2C(=O)C(NC(=O)/C(=N\O)c3csc(N)n3)C2SC1 (stereo not given) returned VDR inhibitor inconclusive and GCN5L2 inh inactive.
COc1ccccc1N1CCN(C(=O)CN(C)S(=O)(=O)c2ccc(C)cc2)CC1 was read as TDP1 cell noCPT inconclusive, TDP1 cell CPT inconclusive and PLK1 PBD inh inactive.
Screening NNC(=S)Nc1c(F)cc(F)cc1Br returned VDR inhibitor inactive, TDP1 cell noCPT 13µM, TDP1 cell CPT inconclusive, GCN5L2 inh inactive, TDP1 inh inactive and PLK1 PBD inh inactive.
CCn1cc(C(=O)N2CCN(c3cccc(C(F)(F)F)c3)CC2)c2cc(OC)c(OC)cc2c1=O was read as VDR inhibitor inconclusive, TDP1 cell noCPT 23µM, TDP1 cell CPT 18µM, GCN5L2 inh inactive and TDP1 inh inactive.
`CC(C)=CCOc1c2ccoc2cc2oc(=O)ccc12` gave VDR inhibitor inactive, TDP1 cell noCPT inactive, TDP1 cell CPT inactive, GCN5L2 inh inactive, TDP1 inh inactive and PLK1 PBD inh inactive.
`CC1CCc2c(sc3ncnc(SCC(=O)c4ccccc4)c23)C1` (stereo not given) gave VDR inhibitor inactive, TDP1 cell noCPT inconclusive, TDP1 cell CPT inactive, GCN5L2 inh inactive, TDP1 inh inactive and PLK1 PBD inh 13.4µM.
Screening O=C(CN1CCN(Cc2ccccc2Cl)CC1)N/N=C/c1ccco1 returned VDR inhibitor inactive, TDP1 cell noCPT inactive, TDP1 cell CPT inactive, GCN5L2 inh inactive and PLK1 PBD inh inactive.
CCCCn1c(O)c(N=Nc2ccccn2)c2ccccc21 was read as VDR inhibitor inactive, TDP1 cell noCPT inconclusive, TDP1 cell CPT inconclusive, GCN5L2 inh inactive, TDP1 inh inactive and PLK1 PBD inh inactive.
CN1C(=O)CSC1=S was read as VDR inhibitor inactive, TDP1 cell noCPT inactive, TDP1 cell CPT inactive, GCN5L2 inh inactive and PLK1 PBD inh inactive.
`CCOc1ccc2c(c1)C(C)=CC(C)(C)N2S(=O)(=O)c1ccc(NC(C)=O)cc1` gave VDR inhibitor inactive, TDP1 cell noCPT 1.3µM, TDP1 cell CPT 1µM, GCN5L2 inh inactive, TDP1 inh inactive and PLK1 PBD inh inactive.
Screening O=C1c2cccc3cccc(c23)C(=O)N1CCO returned TDP1 cell noCPT inactive, TDP1 cell CPT inactive and PLK1 PBD inh inactive.
Screening O=C(NCc1cccs1)c1nn(-c2ccccc2F)nc1CO returned VDR inhibitor inactive, TDP1 cell noCPT inactive, TDP1 cell CPT inactive, GCN5L2 inh inactive and TDP1 inh inactive.
Screening COCCc1nc2ccc(C(=O)N(C)Cc3cccc(-n4nc(C)cc4C)c3)cc2o1 returned VDR inhibitor inactive, TDP1 cell noCPT inactive, TDP1 cell CPT inactive, GCN5L2 inh inactive, TDP1 inh inactive and PLK1 PBD inh inactive.
For COc1ccc(C2/C(=C(/O)c3ccc(F)cc3)C(=O)C(=O)N2c2ccccn2)cc1OC (stereo not given) the results were VDR inhibitor inconclusive, TDP1 cell noCPT 23.1µM, TDP1 cell CPT inconclusive, GCN5L2 inh inactive and PLK1 PBD inh 11.9µM.
Screening CCOC(=O)C(CC(=O)Nc1nc(C(C)=O)c(C)s1)C(C)c1ccccc1 (stereo not given) returned VDR inhibitor inactive, TDP1 cell noCPT inconclusive, TDP1 cell CPT inactive, GCN5L2 inh inactive and PLK1 PBD inh inactive.
For CC(C)c1ccc(O)c(NC(=S)NC(=O)c2ccc3c(c2)OCO3)c1 the results were VDR inhibitor inactive, TDP1 cell noCPT 15µM, TDP1 cell CPT 13µM, GCN5L2 inh inactive, TDP1 inh inactive and PLK1 PBD inh inactive.
`Cc1cc2nc(C)n(CCCNC(=O)Nc3cccc4ccccc34)c2cc1C` gave VDR inhibitor inactive, TDP1 cell noCPT 15µM, TDP1 cell CPT 23µM, GCN5L2 inh inconclusive, TDP1 inh inconclusive and PLK1 PBD inh inactive.
CC(C)(C)NC(=O)CCN(/N=C/c1ccccc1O)C1=NS(=O)(=O)c2ccccc21 was read as VDR inhibitor inactive, TDP1 cell noCPT 15µM, TDP1 cell CPT 21µM, GCN5L2 inh inactive and PLK1 PBD inh inactive.
O=C(NCCCc1ccccc1)c1ccc(CS(=O)Cc2ccc(Cl)cc2)o1 (stereo not given) was read as VDR inhibitor inactive, TDP1 cell noCPT inconclusive, TDP1 cell CPT inactive, GCN5L2 inh inactive, TDP1 inh inactive and PLK1 PBD inh inactive.
Cn1c(=O)n(C)c2cc(NC(=O)C(F)(F)F)ccc21 was read as VDR inhibitor inactive, TDP1 cell noCPT inactive, TDP1 cell CPT inactive, GCN5L2 inh inactive, TDP1 inh inactive and PLK1 PBD inh inactive.
`O=C(Nc1ccc2c(c1)OCO2)c1cc(C2CCCN(C(=O)CCc3ccccc3)C2)on1` (stereo not given) gave TDP1 cell noCPT inconclusive, TDP1 cell CPT 20.6µM and PLK1 PBD inh inactive.
CCCNC(=O)C1(C)CCCN(Cc2c3ccccc3nn2C)C1 (stereo not given) was read as TDP1 cell noCPT 21µM, TDP1 cell CPT 21µM and PLK1 PBD inh inactive.
Cc1ccc(C)c(NC(=O)Cn2c(=O)n(Cc3ccc4c(c3)OCO4)c(=O)c3ccccc32)c1 was read as VDR inhibitor inactive, TDP1 cell noCPT inactive, TDP1 cell CPT inconclusive, GCN5L2 inh inactive and TDP1 inh inactive.
For COc1cc2c(cc1OC)[C@@H](NC(=O)CCc1ccccc1)[C@H](OCc1ccccc1)C2 the results were VDR inhibitor inactive, TDP1 cell noCPT inconclusive, TDP1 cell CPT 10µM, GCN5L2 inh inactive, TDP1 inh inactive and PLK1 PBD inh inactive.

Screens deposited in PubChem BioAssay by National Center for Advancing Translational Sciences (NCATS).
